Screening data deposited in PubChem by several laboratories.
Pyk2 oligo antag: Pyk2 (human) oligomerization antagonism. actives 0.83% (n = 99,000). Q293 cells, Pyk2 FERM NanoBiT luminescence; stronger effect = lower value. z-score (the deposit names both 25 µM and 10 µM). Q14289;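 active means Z-score of -3 or lower, scaled per plate to the spread of control and sample wells; inactive means z-score above -3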;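 further: negative z-score means lost luminescence so less FERM oligomerization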
SDO1 yeast rescue: compounds rescuing growth of sdo1-depleted yeast, bone marrow failure model | S. cerevisiae sdo1-depleted JHY4D growth rescue, OD600 30 h; stronger effect = higher value; pdr5 snq2 efflux-pump mutant strain | z-score at 10 µM | actives 0.21% (n = 140,000);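 active means z-score above 3 at both the 24 hr and the 30 hr optical density reads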;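 further: z-score against mean and SD of all compound wells on the same plate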
PLK1 kinase inh: PLK1 (human) kinase inhibition. P53350. recombinant PLK1 kinase, TR-FRET peptide phosphorylation. inhibition, % at 10 µM. actives 0.53% (n = 97,000);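 active means inhibition of 50% or more in the single-concentration screen; inactive means inhibition below 50%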;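 further: 0% = DMSO max control and 100% = H-89 dihydrochloride min control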
Target sequence (P53350 whole entry, looked up): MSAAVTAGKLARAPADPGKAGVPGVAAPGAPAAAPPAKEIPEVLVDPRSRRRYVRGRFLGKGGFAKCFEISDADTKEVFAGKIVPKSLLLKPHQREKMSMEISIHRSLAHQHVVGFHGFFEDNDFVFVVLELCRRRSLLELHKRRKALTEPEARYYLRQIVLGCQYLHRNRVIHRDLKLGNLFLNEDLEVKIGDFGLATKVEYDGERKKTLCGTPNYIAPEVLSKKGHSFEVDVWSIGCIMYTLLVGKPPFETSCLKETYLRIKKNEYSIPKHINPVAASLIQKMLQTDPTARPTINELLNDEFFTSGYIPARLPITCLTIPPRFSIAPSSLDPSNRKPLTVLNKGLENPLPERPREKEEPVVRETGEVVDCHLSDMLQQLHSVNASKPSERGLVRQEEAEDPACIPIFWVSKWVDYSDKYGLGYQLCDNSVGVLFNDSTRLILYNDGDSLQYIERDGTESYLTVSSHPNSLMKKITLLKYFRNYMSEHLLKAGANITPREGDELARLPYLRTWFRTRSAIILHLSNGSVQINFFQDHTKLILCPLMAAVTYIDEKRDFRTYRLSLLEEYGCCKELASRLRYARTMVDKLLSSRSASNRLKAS
Cav32 inh: inhibitors of human Cav3.2 T-type calcium channel; O95180; Cav3.2-expressing cells, Fluo-4 calcium fluorescence FDSS; stronger effect = lower value; B-score at 10 µM; actives 4% (n = 100,000); AID 449739;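 active means single-dose well whose peak fluorescence ratio is a statistical outlier from its plate by either plate-standardised score or position-corrected B-score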
PLK1 PBD inh: inhibitors of human Plk1 polo box domain binding; P53350; Plk1 PBD phosphopeptide binding, fluorescence polarization; inhibition, %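 (tested at about 20 µM)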; actives 0.13% (n = 97,000); in the data active means inhibition above about 34%, passing the limit was not always enough
hDAT+cocaine: changed human dopamine transporter uptake under cocaine IC80; Q01959; AID 449768; actives 1.3% (n = 110,000); LLC-PK1 hDAT cells, [14C]-dopamine uptake with cocaine IC80; actives deviate in either direction; B-score at 10 µM;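 active means Z score or B-score, a plate-position-corrected score, falls beyond the plate's 99.7% confidence bounds, in either direction; inactive means both scores lie inside the 99.7% bounds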;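 further: scored against the spread of the other compound wells on the same plate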
Starred values were filed as active, the others as inactive; x = not tested or not shown. Compounds with a hit are over-represented: about 4.7% of the library has one in this group of screens.

SMILES	Pyk2 oligo antag	SDO1 yeast rescue	PLK1 kinase inh	Cav32 inh	PLK1 PBD inh	hDAT+cocaine
c1ccc(-c2nc3nc4ccccc4nc3n2Cc2ccco2)cc1	0.33	-0.84	-1	-2.3	14	-1.7
Cc1cccc(C)c1OCc1nnc(SCC(=O)NCCc2ccccc2)o1	-2.4	-0.8	-7	-5.7*	4	-0.42
Cc1c(C(=O)Nc2ccc(Cl)cc2)c2ccccn2c1C(=O)c1ccc([N+](=O)[O-])cc1	0.59	-0.2	-5	-7.1*	14	0.34
Cc1ccccc1Cn1ccc(NC(=O)CCSc2nc(-c3ccco3)cc(C(F)(F)F)n2)n1	-0.96	-0.52	-2	x	8	0.14
N/C(=N\S(=O)(=O)c1ccc(Cl)s1)c1ccccc1	1.2	0.09	3	-5.8*	-4	-0.23
C=CCn1c(N)nc2ccccc21	0.2	0.58	-3	0.02	-17	-2.6*
COc1ccc(C2=Nn3c(nnc3-c3ccncc3)SC2)cc1	-1.9	0.08	19	0.49	-7	-0.17
COc1ccc(CN(Cc2cc3cc4c(cc3[nH]c2=O)OCO4)C(=O)NC2CCCCC2)cc1	-2.3	-0.61	-1	-6.7*	12	1.1
O=C(NC1CCCCC1)C(c1ccccn1)N(C(=O)Cc1cccs1)c1ccc(Cl)cc1 (stereo not given)	-0.64	-1.6	-14	x	26	0.24
CCOC(=O)/C=C/C(=O)Nc1nccs1	x	-0.7	x	x	x	x
C/C(=N\NC(=O)Cc1cccc2ccccc12)c1ccncc1	x	-0.84	x	x	x	x
Oc1c(Br)cc(Br)cc1/C=N/c1nc2c(s1)CCCC2	1.2	-0.03	-1	-5.3*	-12	2.7
Cc1oc(-c2ccc(Cl)cc2)nc1CN1CCCC(C(=O)NCc2ccco2)C1 (stereo not given)	-0.86	-0.29	-9	-2.6	-28	0.87
COc1ccc(-c2cnc(N)nc2-c2ccc(OC)cc2O)cc1	-3.1*	-1.3	-2	0.46	-22	0.74
CCN(CC)S(=O)(=O)c1cccc(C(=O)Oc2cccc(NC(=O)c3cccs3)c2)c1	x	-0.92	x	x	x	x
CC(=O)Nc1ccc2c(c1)CN(c1cc(C)ccc1C)CO2	x	1.8	x	x	x	x
N=c1oc2ccc3ccccc3c2cc1-c1nnc2n1CCCCC2	-0.05	0.74	-12	0.56	8	3.4*
CCOc1ccccc1-c1nc2c(s1)CCc1onc(-c3ccc(OC)cc3)c1-2	x	x	x	-0.017	x	-1.2
O=C(CSc1nnc(CNC(=O)c2cccs2)o1)Nc1cccc(C(F)(F)F)c1	-0.03	1.5	-11	-5.5*	3	0.21
O=C(N/N=C/c1ccco1)c1cc(-c2cccc3ccccc23)n[nH]1	0.26	-0.67	15	-6.2*	10	0.1
CC(=O)c1ccc(NC(=O)C2Cc3ccccc3CN2C(=O)c2ccccc2)cc1 (stereo not given)	x	-0.2	x	x	x	x
CCn1cc(C(=O)OCc2ccccc2)c(=O)c2ccc(C)nc21	-0.04	0.38	0	-0.022	-5	1.3
Cc1ccc(S(=O)(=O)N2CCC(C(=O)N/N=C/c3cccnc3)CC2)cc1	0.46	-0.17	x	x	x	x
COCCCNS(=O)(=O)c1ccc2c(c1)OCCO2	0.28	0.67	x	x	x	0.43
Nc1nc(N2CCOCC2)cc(=O)[nH]1	-0.28	-0.23	-4	x	-7	x
SMILES	Pyk2 oligo antag	SDO1 yeast rescue	PLK1 kinase inh	Cav32 inh	PLK1 PBD inh	hDAT+cocaine
CCCCOc1ccc(S(=O)(=O)NC(=O)NCc2ccc(OCCC)cc2)cc1	1.4	0.58	-16	-3.5*	8	0.7
CCOc1cc(/C=N/O)ccc1OCC(=O)Nc1cccc(C)c1	x	-0.29	x	x	x	x
CC(C)C[C@H](NC(=O)OC(C)(C)C)C(=O)N/N=C/C1=Cc2ccccc2OC1C (stereo not given in full)	-0.68	-1.3	-12	-4.4*	4	0.45
O=C(NCCc1ccccc1)[C@@H]1CC=C[C@@H]2CCN(Cc3ccc(Cl)c(Cl)c3)C(=O)[C@@H]21	x	x	x	-2.2	x	3.2*
O=C(CCc1ccccc1)NNC(=S)NC(=O)c1ccc(Cl)cc1	x	-1	-8	-3.7*	12	-0.022
O=C(Nc1cccc2cccnc12)c1ccc2c(c1)OCCO2	-2.2	-0.77	-28	-4.5*	-12	1.4
Cc1cccc(OCc2nnc(SCC(=O)N(C(C)C)C(C)C)n2Cc2ccco2)c1C	-0.87	-1.7	-5	-6.6*	-13	1.8
CCOC(=O)C(C)Sc1cc(CS(=O)(=O)c2ccccc2)nc(-c2ccccc2)n1 (stereo not given)	-1.7	-0.09	-13	-5.8*	9	-0.28
CCCc1ccc(-c2cc(NC(=O)CSc3nnc(N)s3)n(-c3ccccc3)n2)cc1	x	-0.06	x	x	x	x
COC(=O)/C(=N\Nc1ccc(Cl)cc1)Sc1nnc(-c2ccc(OC)cc2)n1C	x	-0.18	x	x	x	x
CC1(C)CC(NC(=O)C(Cl)(Cl)Cl)CC(C)(C)N1	x	0.4	x	x	x	x
O=C(c1ccc(C(=O)N2CCCc3ccccc32)s1)N1CCCc2ccccc21	-3.3*	-2.5	-10	-7.8*	-10	2.5
Cc1occc1C(=O)NNC1=CC(=O)CC(C)(C)C1	x	1.5	x	x	x	x
NC1=NC[C@H](Cc2ccccc2)N1CCCCC1CCCCC1	x	x	x	-0.0054	x	-3*
O=C(c1cccc(-n2cnnn2)c1)N1CC=C(c2ccccc2)CC1	-0.4	1.4	-9	-4.6*	-9	2.3
COc1cc2c(cc1OC)C(c1cccc([N+](=O)[O-])c1)N(C(=O)c1ccc(F)cc1)CC2 (stereo not given)	-0.97	-0.98	-13	-5.3*	0	-0.35
CC(C)OC(=O)c1cc2c(ccn2C)n1CC(=O)N1CCC(Cc2ccccc2)CC1	0.09	-1.1	-7	-7.9*	-18	2.2*
CCOc1cc(-c2cc(-c3ccc(N)cc3)nc(N)c2C#N)ccc1O	-3.8*	-0.31	-2	0.19	34	-0.71
CCC(=O)N(Cc1ccco1)C1CC(=O)N(c2ccccc2)C1=O (stereo not given)	x	1.2	x	x	x	x
COc1cccc(N2CCN(c3ncnc4c3[nH]c3ccc(F)cc34)CC2C)c1 (stereo not given)	-1.8	-2.3	-1	-6.1*	-1	0.94
CC1CCCCN1CCNC(=O)c1cnn2ccccc12 (stereo not given)	x	-0.13	69*	-0.017	-4	-0.91
N#Cc1c(-c2ccco2)nc(SCc2ccc(F)cc2)[nH]c1=O	-1.3	1.3	-7	-4.5*	10	0.025
